# How the values were obtained:
# Test in all cases: PBM binding z-score (relative to random genomic background probes); higher = stronger binding; sequences stand for … in GC…GCGATTGACAGCGTAGAATGAAGG
# [1] = system: FXR:RXRa (NR concentration 270 nM, RXRa partner concentration 90 nM)
# In short: (§1)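 Ligand-free nuclear receptor dimers were bound for 1 h to custom Agilent 4×180K protein-binding microarrays. Detection used antibodies against each partner (one per run). Binding z-scores rest on regression-normalized fluorescence, with random background probes as the reference.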
# [2] = system: LXRa:RXRa (NR concentration 270 nM, RXRa partner concentration 90 nM)
# In short: as §1
# [3] = system: LXRa homodimer (NR concentration 270 nM)
# In short: as §1
# [4] = system: LXRb:RXRa (NR concentration 270 nM, RXRa partner concentration 90 nM)
# In short: as §1
# [5] = system: LXRb homodimer (NR concentration 270 nM)
# In short: as §1
# [6] = system: PPARa:RXRa (NR concentration 270 nM, RXRa partner concentration 90 nM)
# In short: as §1
# [7] = system: PPARg:RXRa (NR concentration 180 nM, RXRa partner concentration 90 nM)
# In short: as §1
# [8] = system: PPARg:RXRa 270nM:90nM, anti-RXR (NR concentration 270 nM, RXRa partner concentration 90 nM)
# In short: as §1
# [9] = system: PPARg:RXRa 30nM:10nM, anti-RXR (NR concentration 30 nM, RXRa partner concentration 10 nM)
# In short: as §1
# [10] = system: PPARg:RXRa 90nM:30nM, anti-RXR (NR concentration 90 nM, RXRa partner concentration 30 nM)
# In short: as §1
# [11] = system: PPARg:RXRa DBDmut IVT, anti-RXR (DBD mutation: RXRa K156A/R161A, NR concentration 270 nM, RXRa partner concentration 90 nM)
# In short: as §1
# [12] = system: PPARg:RXRa IVT, anti-PPARg (NR concentration 270 nM, RXRa partner concentration 90 nM)
# In short: as §1
# [13] = system: PPARg DBDmut:RXRa IVT, anti-PPARg (DBD mutation: PPARg1 K132A/R137A, NR concentration 270 nM, RXRa partner concentration 90 nM)
# In short: as §1
# [14] = system: PPARg DBDmut IVT, anti-PPARg (DBD mutation: PPARg1 K132A/R137A, NR concentration 270 nM)
# In short: as §1
# [15] = system: PPARg homodimer (NR concentration 180 nM)
# In short: as §1
# [16] = system: PXR:RXRa (NR concentration 270 nM, RXRa partner concentration 90 nM)
# In short: as §1
# [17] = system: PXR homodimer (NR concentration 270 nM)
# In short: as §1
# [18] = system: RARa:RXR (NR concentration 270 nM, RXRa partner concentration 90 nM)
# In short: as §1
# [19] = system: RARa homodimer (NR concentration 270 nM)
# In short: as §1
# [20] = system: RARb:RXRa (NR concentration 270 nM, RXRa partner concentration 90 nM)
# In short: as §1
Sequence,PBM binding z-score [1],PBM binding z-score [2],PBM binding z-score [3],PBM binding z-score [4],PBM binding z-score [5],PBM binding z-score [6],PBM binding z-score [7],PBM binding z-score [8],PBM binding z-score [9],PBM binding z-score [10],PBM binding z-score [11],PBM binding z-score [12],PBM binding z-score [13],PBM binding z-score [14],PBM binding z-score [15],PBM binding z-score [16],PBM binding z-score [17],PBM binding z-score [18],PBM binding z-score [19],PBM binding z-score [20]
AGTCAAAGCTCATCTAGGTAACGTAAGATATGCT,-0.387,-0.578,-0.275,-0.318,-0.689,0.0609,0.604,0.302,-0.0105,0.0855,0.59,1.71,0.357,0.493,-0.497,-0.42,-0.351,-0.0294,-0.0154,-0.0836
AGTCAAAGTTCAGGACGAGGCAACGTAAAGCACG,3.7,3.55,1.2,1.5,-0.0334,3.22,4.51,4.56,1.57,3.42,-0.129,1.26,0.256,0.437,1.12,1.94,0.989,1.89,0.997,4.37
CATACAGGGTCAGCTAGGCCAGCGTAGGGACGGC,4.29,2.94,-0.144,1.98,0.387,4.38,3.25,2.9,0.559,2.04,1.15,2.23,0.338,0.666,1.25,2.09,0.247,2.95,0.0243,4.03
CCTGCTAGGTCACTGGTCAGCTAAAGCAGCTCGC,3.06,2.12,-0.0651,1.42,0.0623,3.29,3.55,4.04,1.31,3.18,4.87,4.51,0.683,-0.736,1.51,1.27,-0.378,2.08,-0.0661,3.92
AGTCAAGGTTCACTAGGTAACGTAAGATTCAGCT,3.03,3.03,0.713,1.93,0.445,3.59,4.38,4.46,1.58,3.65,2.7,4.17,0.684,1.3,1.04,1.83,0.833,1.9,-0.0473,2.75
ATCTATAGGTAAAGATAGTTCAGTGAATGCAAAT,0.466,5.29,0.591,1.55,0.423,0.82,1.09,0.484,0.425,0.604,1.2,1.29,0.937,1.26,0.82,1.65,0.751,0.916,0.797,0.78
CGTCCAAGTTCATAGGAGGTCAGTGAAGACAGAT,5.25,6.43,3.8,4.3,0.586,3.83,1.6,2.43,0.744,1.47,0.698,1.81,0.494,0.544,3.04,6.14,9.37,4.07,1.68,4.14
ATCTCTAGGTAATACTCAGTTCAGTGAAGAACGC,0.748,1.03,1.19,0.468,1.55,0.541,0.424,0.567,0.572,0.52,2.77,1.87,1.44,1.47,1.53,1.58,2.24,0.858,2.17,0.79
ACAGCCAGGTGATGAAGGTAACTCAGGCTATCAT,-0.381,-0.496,-0.468,-0.553,-0.982,0.0268,0.565,-0.0458,-0.229,-0.315,0.0691,0.392,-0.315,-0.803,-0.425,-0.407,-0.502,0.0022,-0.504,-0.00483
GCTGCTAGGTCAACTGATGGTCAGCTACAGCTCG,4.25,2.91,0.26,1.97,0.014,3.65,2.65,2.9,0.862,1.99,4.96,3.94,-0.525,-0.577,1.97,1.62,-0.454,2.71,-0.247,4.15
CAAACTAGGTCAAAGGTGAAAGTCGAGCCAACCA,6.6,5.02,0.751,4.52,0.619,7.19,13.3,10.7,12.4,13.5,8.83,8.9,5.06,3.41,4.11,4.59,0.25,7.31,1.09,4.41
AGTCAAAGTTTAGGACGAGGTAACGTAAAGCACG,0.493,-0.103,-0.205,-0.158,-0.175,0.331,0.904,0.793,0.252,0.625,-0.369,0.311,0.476,0.0826,0.281,0.168,-0.0643,0.219,0.258,1.41
CCGGCTGGGGCATAAGGTTACCATAAGCCAGCCC,-0.0908,1.73,-0.45,0.426,-1.54,1.11,0.631,1.5,-0.332,0.706,-0.781,0.196,-2.71,-2.08,1.02,0.131,-0.484,1.23,-0.82,1.62
CGAACTAGGTCACAACAGGACAGTGAAGGATGAT,3.29,4.76,0.422,2.17,0.119,4.65,7.81,6.57,3.9,6.22,8.41,8.69,2.32,1.05,1.54,1.85,0.241,1.87,0.573,3.79
